Source: ChEMBL document CHEMBL3988442, “University of Dundee, Small-Polar-MMV Screening Library” (2021)
Out of some 48,000 compounds screened, about 13,000 (27%) showed an effect of 50% or more. Some of the results follow.

Each compound was assayed on Wolbachia pipientis (assay: Anti-Wolbachia Cell-Based Screen). Settings: 5 µM.
Type: functional
Design: scale not given: in the data most compounds retested in dose-response had high values
In the case of `COC(=O)c1ccc(NC(=O)CNCc2ccco2)cc1`, the “Percent Effect” value is reported as -10.44%. In the case of `Cc1cc(C)cc(N(C)S(=O)(=O)c2cc(C(=O)O)cs2)c1`, the “Percent Effect” value is reported as -4.793%. In the case of `COc1ccc2c(c1)C(C(=O)N(C)CCCc1cnn(C)c1)CC(=O)N2` (stereo unspecified), the “Percent Effect” value is reported as -51.57%. `CCCc1cc(C(=O)NC(c2ccccc2)c2n[nH]c(C)n2)[nH]n1` (stereo unspecified) was tested, and the “Percent Effect” value was 3.333%. For `CSc1ccc(S(=O)(=O)NC2CNC(=O)C2)cc1` (stereo unspecified), the “Percent Effect” value was -0.4933%. In the case of `CC(C(=O)NC1CC1)S(=O)(=O)Cc1nc(Cc2ccccc2)no1` (stereo unspecified), the “Percent Effect” value is reported as -3.587%. In the case of `Cc1ccc(C2CN(Cc3cnc(-c4cccnc4)s3)CCO2)o1` (stereo unspecified), the “Percent Effect” value is reported as 6.287%. For `OCC(CO)Nc1ccc2c(Cl)ccc(Cl)c2n1`, the “Percent Effect” value was 1.659%. For `COCC1COCCC12CCN(S(=O)(=O)c1ccccc1)CC2` (stereo unspecified), the “Percent Effect” value was 111.6%. With `CC(C)c1nc(COc2cccc3c2NC(=O)CO3)cs1` the “Percent Effect” value was -10.7%. With `COCCC1CCCCN1C(=O)c1coc(COc2ccccc2F)n1` (stereo unspecified) the “Percent Effect” value was 108.5%. `Cc1n[nH]cc1CNC1CCN(c2ccc(F)cc2)CC1.Cl` was tested, and the “Percent Effect” value was -3.892%. For `CCOC(=O)N1CCN(C(=O)c2sc(-c3ccc(F)cc3)nc2C)CC1`, the “Percent Effect” value was 5.729%. `COCCNc1nc(-c2ccc(S(=O)(=O)N3CCCCCC3)cc2)cs1` was tested, and the “Percent Effect” value was -3.577%. With `CNc1ncccc1CN1CCN(C)CC(C(N)=O)C1` (stereo unspecified) the “Percent Effect” value was 105.8%. In the case of `COCCN(C)C[C@H]1CC[C@@H](Cc2ccc3c(cnn3C)c2)O1`, the “Percent Effect” value is reported as -8.226%. In the case of `CCC(NCc1cccc(Cl)c1)c1ccccc1OCC(=O)NC` (stereo unspecified), the “Percent Effect” value is reported as -3.101%. In the case of `Cc1nc(C(NC(=O)CN(C)C(C)C)c2ccccc2F)no1` (stereo unspecified), the “Percent Effect” value is reported as -8.62%. `CN(C(=O)Cc1ccc(NC(=O)NC2CC2)cc1)c1ccccc1` was tested, and the “Percent Effect” value was 5.932%. `CCc1nc(COc2ccc(N(C)C(C)=O)cc2)no1` was tested, and the “Percent Effect” value was -47.78%. With `COCC1CN(S(C)(=O)=O)Cc2ncn(CC3CC3)c21` (stereo unspecified) the “Percent Effect” value was -3.416%. With `CCCNC(=O)CNc1ccc2c(c1)N(C(=O)OC(C)(C)C)CCC2` the “Percent Effect” value was -19.09%. `CC(C)NC(=O)C(c1ccccc1)N1CCn2c(nnc2C2CC2)C1` (stereo unspecified) was tested, and the “Percent Effect” value was 0.9151%. For `COc1ccc(C)cc1CN(Cc1ncc(C)o1)C1CCN(C)C1` (stereo unspecified), the “Percent Effect” value was 18.81%. `CNc1ccc(C)cc1C(=O)N[C@H]1C[C@H]2CN(C)CCN2C1` was tested, and the “Percent Effect” value was 9.233%. `COc1cccc(OC)c1CNC(Cc1ccsc1)c1ccc(C)cn1` (stereo unspecified) was tested, and the “Percent Effect” value was 169.8%. For `CC(C)(C)c1ncc(CNc2ccccc2Cn2cncn2)s1`, the “Percent Effect” value was 1.316%. For `O=C(O)C(F)(F)F.O=C([C@H]1COC[C@H]2CN(C3CCOCC3)C[C@H]21)N1CCC(F)CC1`, the “Percent Effect” value was -1.372%. With `O=C(c1ccccc1F)N1CCN(CCCn2cncn2)CC1` the “Percent Effect” value was -12.58%. `Cc1cc(-c2cc(N)c(=O)n(CC(=O)NC3CCCCC3)n2)c(C)o1` was tested, and the “Percent Effect” value was 117.4%. With `COc1ccc(-n2nc(C)c(C(C)=O)c2C)cc1C(N)=O` the “Percent Effect” value was 0.6017%. In the case of `COCCC1(CO)CCCN(CCCc2ccccc2)C1` (stereo unspecified), the “Percent Effect” value is reported as -2.01%. For `COCc1nc(C(=O)N2CCCC2Cn2cc(C)cn2)cs1` (stereo unspecified), the “Percent Effect” value was 115.1%. With `O=C(Nc1ccccc1)N1CCn2nnc(COc3cccnc3)c2C1.O=C(O)C(F)(F)F` the “Percent Effect” value was -20.87%. For `COCc1ccc(OC)c(CNC2CCCNC2=O)c1` (stereo unspecified), the “Percent Effect” value was 133.5%. In the case of `COc1ccc([C@@H]2C[C@H](NC(C)=O)C[C@H](CCc3ccccc3)O2)cn1`, the “Percent Effect” value is reported as 7.698%. `COCCCN(C)c1nc(-c2ccncc2)nc(C)c1C` was tested, and the “Percent Effect” value was -12.12%. `CC(C)NC(=O)NCCCc1cccc(F)c1` was tested, and the “Percent Effect” value was -3.402%. `N#CCC(=O)NCc1nnc2n1CCN(Cc1ccco1)C2` was tested, and the “Percent Effect” value was -13.02%. `CCOC(=O)N(C)C1CCN(Cc2ccsc2)CC1` was tested, and the “Percent Effect” value was -3.636%. `CCc1ncc(C(=O)N2CCN(Cc3ncccc3C)CC2)cn1` was tested, and the “Percent Effect” value was 86.86%. In the case of `Cc1nc(C)c(C(=O)N2CCC(Nc3cccnc3)CC2)s1`, the “Percent Effect” value is reported as 6.028%. For `N#Cc1cc(NC(=O)c2cc[nH]n2)ccc1N1CCC(O)CC1`, the “Percent Effect” value was -7.892%. In the case of `COCCNC(=O)[C@H]1CN(c2ncccn2)C[C@H]2OCC[C@@H]12`, the “Percent Effect” value is reported as -34.97%. With `Cl.Cl.O=C(NCc1cncc2c1CCN(Cc1ccoc1)C2)C1CC1` the “Percent Effect” value was -1.129%. With `Cc1nc(-c2noc3ccc(C(=O)NCCN4CCOCC4)cc23)co1` the “Percent Effect” value was -13.78%. In the case of `Cc1ccc2c(c1)OCCCC2NC1CCN(C)CC1` (stereo unspecified), the “Percent Effect” value is reported as 11.04%. `Cc1csc(C2CCCCN2C(=O)c2cn[nH]c2C)n1` (stereo unspecified) was tested, and the “Percent Effect” value was 83.45%. In the case of `COc1ccccc1C(=O)N1CC2(COC(C)(C)OC2)C1`, the “Percent Effect” value is reported as -9.843%. `OC[C@@H]1CCCN1Cc1cn(C2CCN(C3CCCC3)CC2)nn1` was tested, and the “Percent Effect” value was -5.2%. `COc1nccnc1N1CCN(Cc2cccc(C)c2)C(=O)C1` was tested, and the “Percent Effect” value was -1.846%. For `CCc1c(C)nn(CCNC(=O)Cc2csc(C)n2)c1C`, the “Percent Effect” value was -26.69%. With `COc1ccc(F)cc1S(=O)(=O)N1CCC(Oc2ccc(Cl)cn2)CC1` the “Percent Effect” value was -6.405%. For `COc1cccc(OCc2nnc3n2N=C(C(C)(C)C)CS3)c1`, the “Percent Effect” value was -3.476%. `O=C(O)c1c[nH]c2cc(NS(=O)(=O)c3cc(F)ccc3Cl)ccc12` was tested, and the “Percent Effect” value was 93.61%. `Cc1ccc(-c2cc(C(=O)N(C)Cc3noc4c3CCCC4)[nH]n2)o1` was tested, and the “Percent Effect” value was 119%. In the case of `CC(=O)N1CCN(C(=O)Nc2ccccc2)CC2(CC(=O)N(C)C2)C1` (stereo unspecified), the “Percent Effect” value is reported as -20.73%. For `Cc1ccccc1OC(C(=O)N1CCC2(CC1)CN(C)C(=O)O2)C(C)C` (stereo unspecified), the “Percent Effect” value was -8.932%. In the case of `Clc1ccccc1CCn1ccnc1-c1cn(C2CCNCC2)nn1`, the “Percent Effect” value is reported as 101.1%. In the case of `O=C1NCCN(Cc2cccnc2)C1CC(=O)N1CCc2n[nH]cc2C1` (stereo unspecified), the “Percent Effect” value is reported as -19.58%. For `COc1ccccc1S(=O)(=O)N1CCC(Oc2cccnn2)CC1`, the “Percent Effect” value was -12.85%.
